# About 83,000 compounds went through this panel and 20% of them were active in at least one assay; those are over-represented in the sample as a whole.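 The endpoint reported here, percent growth, reads 100 for growth as untreated, 0 for no net growth and -100 for all cells dead.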 Values without a mark were called inactive. Activity calls are given as the source filed them. The calls were made as follows: active = growth percent below 10; inactive = the rest.
# What was measured:
# Experiment in all cases: NCI-60 one-dose screen, 48 h (100 = growth as untreated, 0 = no growth, -100 = all killed)
# Settings in all cases: 10 µM unless noted
# HCT-15 colon = tested on: HCT-15 colon
# HT29 colon = tested on: HT29 colon
# SNB-75 CNS = tested on: SNB-75 CNS
# SNB-19 CNS = tested on: SNB-19 CNS
# U251 CNS = tested on: U251 CNS
# PC-3 prostate = tested on: PC-3 prostate
# SK-MEL-5 melanoma = tested on: SK-MEL-5 melanoma
# UACC-62 melanoma = tested on: UACC-62 melanoma
# LOX IMVI melanoma = tested on: LOX IMVI melanoma
# SK-MEL-28 melanoma = tested on: SK-MEL-28 melanoma
Compound,growth (HCT-15 colon),growth (HT29 colon),growth (SNB-75 CNS),growth (SNB-19 CNS),growth (U251 CNS),growth (PC-3 prostate),growth (SK-MEL-5 melanoma),growth (UACC-62 melanoma),growth (LOX IMVI melanoma),growth (SK-MEL-28 melanoma)
Cn1cccc1/C=C1\C(=O)Nc2ccccc21,50.9%,103%,90.3%,90.4%,97.7%,94.2%,56.6%,90.6%,87.2%,112%
CC(=O)Nc1c(Cl)cc(Cl)c2c1Cc1cc([N+](=O)[O-])ccc1-2,89.7%,81.4%,58%,99.8%,74.3%,81.2%,103%,102%,76.8%,100%
O=C1Nc2ccc(F)cc2/C1=C\c1nc(-c2ccccc2F)n2ccccc12,26.3%,13.8%,95.8%,94.3%,73.5%,76.3%,89.7%,94.6%,61%,130%
O=C(Nc1cccc(NC(=O)C2CCCCC2)c1)c1ccccn1,100%,90.4%,87%,111%,109%,104%,99.7%,96.8%,90.6%,103%
C=C(C)[C@@H]1CC[C@]2(CO)CC[C@]3(C)[C@H](CC[C@@H]4[C@@]5(C)CCC(NCCc6ccc(O)cc6)C(C)(C)[C@@H]5CC[C@]43C)[C@@H]12 (stereo not given in full),-92.8% (active),-87.9% (active),-86.7% (active),-82.1% (active),-94.2% (active),-84.2% (active),-95.4% (active),-89.3% (active),-96.8% (active),-88.8% (active)
C#CC#CC#CC#CC#CC#CC#CC#CC[C@H]1OC[C@H](COC(=O)O[C@@H](C(=O)O[C@H]2C[C@@]3(O)[C@@H](OC(=O)c4ccccc4)[C@@H]4[C@]5(OC(C)=O)CO[C@@H]5C[C@H](O)[C@@]4(C)C(=O)[C@H](OC(C)=O)C(=C2C)C3(C)C)[C@@H](NC(=O)c2ccccc2)c2ccccc2)O1,99.5%,8.74% (active),37.6%,50.3%,37.8%,32.7%,60.5%,46.2%,39.7%,52.1%
Cc1nn(-c2ccccc2)c(/N=C/N(C)C)c1/C=C/C(=O)c1ccc(Cl)cc1,62.7%,95.4%,91.6%,100%,95.1%,85.9%,89.3%,88.3%,49%,89.6%
O=C(CSc1nc2ccc([N+](=O)[O-])cc2[nH]1)Nc1cccc([N+](=O)[O-])c1,54.4%,57.6%,49.5%,64.2%,41.5%,44.8%,19.7%,21.1%,57.8%,55.7%
C=C1C(=O)O[C@H]2[C@H]1CC/C(Cn1cc(-c3cc(C(F)(F)F)cc(C(F)(F)F)c3)nn1)=C\CC[C@@]1(C)O[C@@H]21,-90.6% (active),-86% (active),-96.6% (active),-80.3% (active),-97.6% (active),-81% (active),-99.5% (active),-76.6% (active),-87.1% (active),-82.7% (active)
Cc1nn(-c2ccccc2)c(N2CCCCC2)c1/C=N/NC(=O)Cn1c(=O)sc2ccccc21,61.3%,57.3%,75%,70.9%,73.4%,61.7%,73.7%,64.3%,60.3%,114%
O=C(Cn1nnc([N+](=O)[O-])n1)c1ccccc1,80.5%,66.4%,67.9%,116%,106%,79.8%,84.1%,68.8%,59.6%,110%
O=C(Cn1cc(CN2C(=O)c3ccccc3S2(=O)=O)nn1)Nc1cccc(Cl)c1,98.2%,109%,87.8%,115%,112%,104%,106%,97.4%,89.5%,105%
CCOC(=O)C1CCN(c2ccc(N3C[C@@H](CNCc4ccc(C(=N)N)cc4)OC3=O)cc2)CC1,102%,105%,83.8%,98.9%,104%,94.4%,103%,97.3%,96.4%,105%
